Cardiac RTF inh: cardiac RTF calcium desensitization; IANBD-labeled cardiac RTF, Ca2+ fluorescence; inhibition, % at 7.15 µM; 340,000 compounds, 0.12% hits; AID 493244;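 active means inhibition above the mean inhibition of all tested compounds plus 3 SD, cut at about 17% in these data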;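 further: assay run at fixed EC70 calcium of 1.6 mM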
LANA DNA inh: KSHV C-LANA DNA binding inhibition; MBP-C-LANA/FAM-LBS DNA binding, fluorescence polarization; inhibition, % at 9 µM; 340,000 compounds, 0.078% hits;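 active means highest replicate inhibition at or above 60% at 9 µM, even if other replicates fall short; inactive means all replicates below 60% inhibition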
Keap1-Nrf2 PPI: Keap1-Nrf2 (human) interaction inhibition; Q14145; Keap1 Kelch-Nrf2 peptide fluorescence polarization, 1536-well; inhibition, % at 9.4 µM; 340,000 compounds, 0.15% hits; AID 504523; in the data active means inhibition above about 12%; inconclusive means no clear call, values can overlap the other calls; inactive means below about 7.3%;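 further: human Keap1 Kelch domain with fluorescein labeled Nrf2 9mer peptide probe; higher means more block of Keap1 binding to Nrf2 peptide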
RTF Ca sens act: increases calcium sensitivity of human cardiac regulated thin filaments; P19429+P45379; IANBD-labeled TnC RTF fluorescence at EC20 calcium; 0% EC20 calcium, 100% full calcium; activation, % at 7.2 µM; 340,000 compounds, 0.24% hits; AID 493008;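 active means activation above the mean over all tested compounds plus 3 SD, cut at about 30% in these data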;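 further: rise in fluorescence read as greater calcium sensitivity of cardiac thin filaments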
eLon inh: inhibitors of E. coli Lon protease; 360,000 compounds, 0.42% hits; inhibition, % at 7.94 µM; purified E. coli Lon protease, fluorescence polarization; AID 602123; in the data active means inhibition above about 13%, passing the limit was not always enough
Target sequence (P0A9M0 whole entry, looked up): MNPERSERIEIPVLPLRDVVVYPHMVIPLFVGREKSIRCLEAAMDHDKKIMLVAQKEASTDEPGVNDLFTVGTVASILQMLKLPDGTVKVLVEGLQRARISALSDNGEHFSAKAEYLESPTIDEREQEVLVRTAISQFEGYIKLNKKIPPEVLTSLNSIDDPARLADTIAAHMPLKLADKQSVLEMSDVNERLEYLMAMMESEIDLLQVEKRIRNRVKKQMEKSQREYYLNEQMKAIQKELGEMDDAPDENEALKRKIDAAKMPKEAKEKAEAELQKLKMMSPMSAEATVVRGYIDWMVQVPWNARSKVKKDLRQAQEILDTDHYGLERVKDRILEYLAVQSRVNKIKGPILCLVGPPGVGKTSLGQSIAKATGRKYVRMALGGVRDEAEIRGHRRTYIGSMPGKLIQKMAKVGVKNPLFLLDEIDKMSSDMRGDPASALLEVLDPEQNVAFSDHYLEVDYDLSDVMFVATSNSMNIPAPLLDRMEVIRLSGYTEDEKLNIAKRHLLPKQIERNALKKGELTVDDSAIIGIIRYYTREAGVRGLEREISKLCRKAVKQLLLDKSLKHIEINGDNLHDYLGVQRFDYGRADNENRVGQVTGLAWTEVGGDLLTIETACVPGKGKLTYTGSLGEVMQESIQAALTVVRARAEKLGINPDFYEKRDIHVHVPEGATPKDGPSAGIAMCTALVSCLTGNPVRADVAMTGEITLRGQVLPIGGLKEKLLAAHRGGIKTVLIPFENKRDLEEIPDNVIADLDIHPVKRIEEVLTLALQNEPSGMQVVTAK
Keap1 Kelch bind: binders of human Keap1 Kelch domain; shares compounds with Keap1-Nrf2 PPI; Keap1 Kelch thermal shift, delta Tm; hits give high values; max delta Tm, degrees C; 400 compounds, 8% hits; in the data active means max delta Tm above about 0.48 degrees C
Sypro dye melt: shifts Sypro Orange melt without protein, a false positive; shares compounds with Keap1-Nrf2 PPI; Sypro Orange dye-only thermal melt, no protein, delta Tm; top dose 26 µM; 140 tested, under 10 active; AID 651858; delta Tm, degrees C (no concentration beside the values);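 active means at highest dose tested, delta Tm positive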
Large screens that a line does not name were inactive (follow-up assays come after a bar, where shown). Sampled rows, rich in hits. Any-hit rate of the full collection: about 0.82%.

O=[N+]([O-])c1ccc(S(=O)(=O)c2ccccc2)nc1	Keap1-Nrf2 PPI 13.5 | Keap1 Kelch bind inactive
CNC(=O)C1CC(=O)N(c2ccc(OCC(=O)Nc3ccc(F)cc3)cc2)C1 (stereo not given)	Keap1-Nrf2 PPI 29.9 | Keap1 Kelch bind inactive | Sypro dye melt inactive
CC1(c2nc3ccccc3[nH]2)c2ccccc2C(=O)N1Cc1ccccn1 (stereo not given)	none (no result: Cardiac RTF inh, LANA DNA inh, Keap1-Nrf2 PPI, RTF Ca sens act)
CC(=O)O[C@H]1[C@@H](O)[C@H](O)[C@H](Oc2c(O)c(C)c3c4c2[C@@H](C)CC[C@@H]4[C@@H](C)C[C@H]3C=C(C)C)O[C@H]1C	none
C=CCn1c(=O)/c(=C\c2ccsc2)s/c1=C(/C#N)C(=O)NCCN1CCOCC1	Keap1-Nrf2 PPI 16.1 | Keap1 Kelch bind inactive | Sypro dye melt inactive
CC1(C)CC(NC(=O)COc2ccc3ccc(=O)oc3c2)CC(C)(C)N1	none
CN(CCCC(=O)O)c1ccc(N=Nc2ccc([N+](=O)[O-])cc2)cc1	none
COC(=O)C1=COC(C)C2CN3CCc4c([nH]c5ccccc45)C3CC12 (stereo not given)	Keap1-Nrf2 PPI 15.1, RTF Ca sens act 35.3 | Keap1 Kelch bind inactive
O=C(c1ccccc1)c1ccc(O)cc1O	LANA DNA inh 103.3, Keap1-Nrf2 PPI 59.4, RTF Ca sens act 156.6 | Keap1 Kelch bind inactive
CCc1nnc(NS(=O)(=O)c2ccc(NC(=O)c3ccccc3OC)cc2)s1	none
Cn1nc(C(=O)NNC(=O)Cc2ccc(S(=O)(=O)N3CCOCC3)s2)c2ccccc2c1=O	Keap1-Nrf2 PPI 32.2 | Keap1 Kelch bind inactive | Sypro dye melt inactive
CN1/C(=C\C=C(/C#N)C(=O)Nc2ccc(Cl)cc2)C(C)(C)c2ccccc21	Keap1-Nrf2 PPI 14.0 | Keap1 Kelch bind inactive
Oc1[nH]c2ccccc2c1N=Nc1ccccc1F	Keap1-Nrf2 PPI 21.4, RTF Ca sens act 282.1 | Keap1 Kelch bind inactive
CCN(CC)c1ccc(/C=N/NC(=O)c2cc(C)nc3ccccc23)cc1	none
COc1cc(C=NO)nc(-c2ccccn2)c1	none
CN1C(=O)c2cccc3c(S(=O)(=O)N(C)C)ccc1c23	none
O=C1c2ccccc2C(=O)c2c1ccc(O)c2O	Keap1-Nrf2 PPI 13.0 | Keap1 Kelch bind inactive
CC1Cc2cc(/C=C3/SC(N4CCC(C(N)=O)CC4)=NC3=O)ccc2O1 (stereo not given)	Keap1-Nrf2 PPI 21.3 (no result: Cardiac RTF inh, RTF Ca sens act) | Keap1 Kelch bind inactive
CC(C)n1nc(C(=O)Nc2nc3ccccc3[nH]2)c2ccccc2c1=O	none
COc1cc(C#Cc2c(C=O)n(C)c3ccccc23)cc(OC)c1	Keap1-Nrf2 PPI 30.2 | Keap1 Kelch bind inactive
CCOCCCNC(=O)c1c[nH]c2ccc(OCC)cc2c1=O	none
CCn1nc(-c2ccccc2)c2nc3ccccc3nc21	Keap1-Nrf2 PPI 42.0, RTF Ca sens act 50.1 | Keap1 Kelch bind inactive | Sypro dye melt inactive
O=C(NCc1ccc(F)cc1F)[C@@H]1CCCN1C(=O)[C@@H]1CCCN1C(=O)c1ccc(Cl)cc1	none (no result: Cardiac RTF inh, LANA DNA inh, Keap1-Nrf2 PPI, RTF Ca sens act)
Cc1ccc(CNC(=O)c2cc(C3CC3)nc3c2cnn3C(C)C)cc1	none
C=CCOc1ccc(CNc2ccc(NC(=O)CC(C)C)cc2)cc1OC	Keap1-Nrf2 PPI 16.9 | Keap1 Kelch bind inactive
O=C(O)c1ccccc1-c1ccc(C=c2sc3nc4cc(Br)cnc4n3c2=O)o1	none (no result: Cardiac RTF inh, LANA DNA inh, Keap1-Nrf2 PPI, RTF Ca sens act)
O=C(Nc1ccccc1C(=O)N1CCCCCC1)c1ccc(F)cc1	Keap1-Nrf2 PPI 35.1 | Keap1 Kelch bind inactive | Sypro dye melt inactive
CCn1nnnc1SCC(=O)N(C)C1CCS(=O)(=O)C1 (stereo not given)	Keap1-Nrf2 PPI 37.2 | Keap1 Kelch bind inactive
CN(Cc1ccccc1)S(=O)(=O)c1ccc(Cl)c(C(=O)NCc2cccnc2)c1	none
Cc1ccc(Cn2c(=N)c(C(=O)NC3CCCCC3)cc3c(=O)n4ccccc4nc32)cc1	none
O=C(NNc1cc(Cl)ccc1Cl)c1cccs1	Keap1-Nrf2 PPI 30.6 (no result: Cardiac RTF inh, RTF Ca sens act) | Keap1 Kelch bind inactive
N=c1c(C(=O)NC2CCCC2)cc2c(=O)n3ccccc3nc2n1Cc1ccccc1	Keap1-Nrf2 PPI inconclusive | Keap1 Kelch bind inactive
Cc1nn(-c2ccccc2Cl)c(Cl)c1/C=N/Nc1nc2ccccc2s1	Keap1-Nrf2 PPI 34.2 | Keap1 Kelch bind inactive
COCc1ccccc1C1=CC(=O)C[C@H](c2ccc(F)cc2)C1	none
Cc1ccc(S(=O)(=O)N2CCCCC2)cc1NC(=O)c1ccccc1Cl	Keap1-Nrf2 PPI 31.3 | Keap1 Kelch bind inactive
N#CC1=C(N)Oc2cc(O)c(Cl)cc2C1c1cccnc1 (stereo not given)	none
CCn1c(/C=C/c2c(C)n(CC)c3ccccc23)nc2ccccc2c1=O	none
Cc1ccccc1OCCC(=O)Nc1cc(S(=O)(=O)N2CCCCC2)ccc1N1CCN(C)CC1	Keap1-Nrf2 PPI 54.1 | Keap1 Kelch bind inactive
CCCCC(CC)C(=O)Oc1ccc(O)c(C(C)(C)C)c1 (stereo not given)	Keap1-Nrf2 PPI 14.9 | Keap1 Kelch bind inactive
Cc1cc(-c2cccs2)c2c(N)c(C(=O)c3ccc4c(c3)OCO4)sc2n1	none
O=C(C1=NN(c2ccccc2)C2C(=O)N(c3ccccc3)C(=O)C12)c1ccccc1 (stereo not given)	Keap1-Nrf2 PPI 53.7, RTF Ca sens act 33.1 | Keap1 Kelch bind inactive | Sypro dye melt inactive
O=C(COc1ccccc1)NCc1ccccc1	none
Cn1ccnc1Sc1cc(NCCCO)c([N+](=O)[O-])c2nonc12	Keap1-Nrf2 PPI 13.4 | Keap1 Kelch bind inactive
CC(=O)N1CCN(S(=O)(=O)c2cccc(C(=O)NNC(=O)c3ccc(Br)cc3)c2)CC1	Keap1-Nrf2 PPI 47.7, RTF Ca sens act 44.2 | Keap1 Kelch bind inactive | Sypro dye melt inactive
CSC1=NSC2=NC(=O)/C(=C\c3cccs3)C(=N)N12	none
CCOC(=O)c1c(C)nc2c(c1-c1cc(OC)ccc1OC)C(=O)c1ccccc1-2	none
O=C1N(c2cccc(Cl)c2)C(c2ccccc2)N2CCCN12 (stereo not given)	none
O=c1oc2ccccc2cc1-c1nc2c(s1)CCc1ccccc1-2	none
O=C(O)c1cc(N2C(=O)C=CC2=O)cc(N2C(=O)C=CC2=O)c1	LANA DNA inh 97.7, Keap1-Nrf2 PPI 33.2 | Keap1 Kelch bind inactive | Sypro dye melt inactive
CC(=Nc1ccccc1)C1=C(O)C(Cc2ccccc2)NC1=O (stereo not given)	none
ClC(Cl)(Cl)C1=NCc2nnn(Cc3ccccc3)c2N1	none (no result: Cardiac RTF inh, LANA DNA inh, Keap1-Nrf2 PPI, RTF Ca sens act)
COCCn1c(C)nc2oc3ccc(Br)cc3c(=O)c2c1=O	none
COc1ccc(C2N3CC4(C)CN2CC(C)(C3)C4O)cc1 (stereo not given)	Keap1-Nrf2 PPI 20.2 | Keap1 Kelch bind inactive
NS(=O)(=O)c1ccc(N=Nc2c[nH]c(=O)c(O)c2)cc1	LANA DNA inh 68.5, Keap1-Nrf2 PPI 34.5, RTF Ca sens act 58.2 | Keap1 Kelch bind 0.54 | Sypro dye melt inactive
COc1ccc(C(=O)Nc2cc(C(C)=O)c(/C=C/N(C)C)oc2=O)cc1	none
CN(CC(=O)Nc1ccc(F)cc1)C(=O)c1ccc(N2C(=O)CCC2=O)cc1	none
Cc1ccc(S(=O)(=O)c2ccc([N+](=O)[O-])cn2)cc1	none

Compound activity as filed in PubChem.
